Among all 5,500 compounds or so, about 2,000 (36%) were called active. Not shown: some 18% with an inconclusive outcome. Cut-off read from the data, not from the text of the source: active = normalized growth mostly below about 0.91 (no sharp cut-off); inconclusive = no clear call, values can overlap the other calls; inactive = mostly above about 0.92. The list shows a part of the results.
Test: chemical genetic growth profiling, strain panel (AID 1159580);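 note: tested at 20 µM; growth read once vehicle control cultures reached saturation at 30 °C; 1 = growth at the plate median or of vehicle wells; lower values mean less growth of the strain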
Conditions: S. cerevisiae deletion strains, growth OD

Measured: normalized growth

CC(=O)Oc1ccc(O)cc1
inactive: locus YAL013W, strain DEP1, active compounds read low 0.942 | locus YAL021C, strain ccr4, active compounds read low 1.03 | locus YAL026C, strain drs2, active compounds read low 0.953 | locus YAL030W, strain snc1, active compounds read low 0.994 | locus YBL061C, strain skt5, active compounds read low 0.977 | locus YBR009C, strain hhf1, active compounds read low 0.963 | locus YBR023C, strain chs3, active compounds read low 0.982 | locus YBR171W, strain sec66, active compounds read low 0.974 | locus YBR229C, strain ROT2, active compounds read low 1.02 | locus YBR231C, strain swc5, active compounds read low 0.971 | locus YBR279W, strain paf1, active compounds read low 0.986 | locus YCL011C, strain gbp2, active compounds read low 0.989 | locus YCL016C, strain dcc1, active compounds read low 0.999 | locus YCL029C, strain bik1, active compounds read low 1.03 | locus YCL061C, strain MRC1, active compounds read low 0.993 | locus YCL069W, strain vba3, active compounds read low 0.987 | locus YCR088W, strain abp1, active compounds read low 0.995 | locus YDL005C, strain med2, active compounds read low 0.978 | locus YDL035C, strain GPR1, active compounds read low 0.922 | locus YDL040C, strain nat1, active compounds read low 0.994 | locus YDL074C, strain BRE1, active compounds read low 1 | locus YDL101C, strain DUN1, active compounds read low 1 | locus YDL134C, strain PPH21, active compounds read low 0.89 | locus YDL185W, strain tfp1, active compounds read low 1.03 | locus YDL192W, strain arf1, active compounds read low 1.02 | locus YDR001C, strain nth1, active compounds read low 0.987 | locus YDR069C, strain doa4, active compounds read low 1.02 | locus YDR101C, strain arx1, active compounds read low 1.02 | locus YDR137W, strain rgp1, active compounds read low 0.936 | locus YDR150W, strain NUM1, active compounds read low 0.999 | locus YDR159W, strain sac3, active compounds read low 0.967 | locus YDR162C, strain NBP2, active compounds read low 0.916 | locus YDR195W, strain ref2 0.997 | locus YDR297W, strain sur2, active compounds read low 0.987 | locus YDR318W, strain mcm21, active compounds read low 1 | locus YDR334W, strain swr1, active compounds read low 0.986 | locus YDR335W, strain msn5, active compounds read low 0.995 | locus YDR388W, active compounds read low 1.02 | locus YDR392W, strain spt3, active compounds read low 0.844 | locus YDR502C, strain sam2, active compounds read low 1.02 | locus YEL003W, strain gim4, active compounds read low 0.986 | locus YEL037C, strain rad23, active compounds read low 0.987 | locus YEL061C, strain CIN8 (second series), active compounds read low 0.98 | locus YEL061C, strain CIN8, active compounds read low 1 | locus YER015W, strain faa2, active compounds read low 0.992 | locus YER016W, strain bim1, active compounds read low 1.01 | locus YER110C, active compounds read low 1.04 | locus YER111C, strain swi4, active compounds read low 0.969 | locus YER155C, strain BEM2 (second series), active compounds read low 0.959 | locus YER155C, strain BEM2, active compounds read low 1.01 | locus YER167W, strain BCK2, active compounds read low 0.976 | locus YFR010W, strain ubp6, active compounds read low 0.969 | locus YGL078C, strain dbp3, active compounds read low 1.02 | locus YGL086W, strain mad1, active compounds read low 0.984 | locus YGL167C, strain pmr1, active compounds read low 0.988 | locus YGL173C, strain kem1, active compounds read low 0.975 | locus YGL227W, strain vid30, active compounds read low 0.983 | locus YGL240W, strain doc1, active compounds read low 0.926 | locus YGL248W, strain PDE1, active compounds read low 0.923 | locus YGL253W, strain hxk2, active compounds read low 0.973 | locus YGR135W, strain pre9, active compounds read low 0.99 | locus YGR252W, strain gcn5, active compounds read low 0.87 | locus YHR013C, strain ard1, active compounds read low 0.975 | locus YHR027C, strain rpn1, active compounds read low 0.987 | locus YHR030C, strain SLT2, active compounds read low 0.994 | locus YHR079C, strain IRE1 (second series), active compounds read low 1.02 | locus YHR094C, strain hxt1, active compounds read low 1.02 | locus YHR129C, strain ARP1, active compounds read low 0.994 | locus YHR142W, strain chs7, active compounds read low 0.996 | locus YHR200W, strain rpn10, active compounds read low 1.03 | locus YIL073C, strain SPO22, active compounds read low 0.89 | locus YIL125W, strain kgd1, active compounds read low 1.02 | locus YIR030C, strain dcg1, active compounds read low 1.04 | locus YJL092W, strain hpr5, active compounds read low 0.983 | locus YJL095W, strain BCK1 (second series), active compounds read low 0.996 | locus YJL095W, strain BCK1, active compounds read low 0.976 | locus YJL115W, strain asf1, active compounds read low 0.988 | locus YJL129C, strain trk1, active compounds read low 1.01 | locus YJL134W, strain LCB3, active compounds read low 1.03 | locus YJL154C, strain vps35, active compounds read low 0.985 | locus YJL164C, strain tpk1, active compounds read low 0.975 | locus YJL166W, strain qcr8, active compounds read low 0.978 | locus YJL168C, strain set2, active compounds read low 1.02 | locus YJL187C, strain SWE1 (second series), active compounds read low 0.997
active: locus YBR021W, strain FUR4, active compounds read low 0.796 | locus YGR229C, strain SMI1, active compounds read low 0.572 | locus YIL066C, strain RNR3, active compounds read low 0.852
